High-throughput results from PubChem.
The list is not random: actives were taken first. Their share in the collection is about 1.1%.
MOR-DOR inv ag-1: inverse agonist of human OPRM1-OPRD1 heterodimerization; cell-based MOR-DOR heterodimer luminescence, inverse agonism; inhibition, % at 9.3 µM; P35372+P41143; 340,000 compounds, 0.21% hits; in the data active = inhibition above about 22%, passing the limit was not always enough
Target sequence (P35372 whole entry, looked up): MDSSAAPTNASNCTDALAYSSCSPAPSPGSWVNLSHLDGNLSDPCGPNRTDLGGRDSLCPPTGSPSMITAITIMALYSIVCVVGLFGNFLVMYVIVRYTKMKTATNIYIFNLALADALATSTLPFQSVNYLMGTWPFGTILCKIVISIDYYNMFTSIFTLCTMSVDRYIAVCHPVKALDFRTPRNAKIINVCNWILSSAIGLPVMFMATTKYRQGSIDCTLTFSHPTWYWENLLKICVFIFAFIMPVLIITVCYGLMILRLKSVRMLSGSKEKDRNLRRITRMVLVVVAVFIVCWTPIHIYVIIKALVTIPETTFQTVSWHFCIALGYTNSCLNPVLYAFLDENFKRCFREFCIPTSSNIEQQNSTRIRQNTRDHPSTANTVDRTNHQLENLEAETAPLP
Target sequence (P41143 whole entry, looked up): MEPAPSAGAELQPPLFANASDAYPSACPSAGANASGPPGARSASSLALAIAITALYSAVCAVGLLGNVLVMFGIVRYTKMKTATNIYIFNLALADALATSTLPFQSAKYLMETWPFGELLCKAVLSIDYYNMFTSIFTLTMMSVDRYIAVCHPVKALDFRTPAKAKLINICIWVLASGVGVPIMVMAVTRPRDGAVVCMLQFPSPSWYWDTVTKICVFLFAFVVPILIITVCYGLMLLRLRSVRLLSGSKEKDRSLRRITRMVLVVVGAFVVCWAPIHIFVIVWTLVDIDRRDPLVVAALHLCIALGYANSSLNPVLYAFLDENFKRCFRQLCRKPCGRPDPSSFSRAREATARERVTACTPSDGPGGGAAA
HTR5A inv ctr: inverse agonist of human HTR5A in OPRM1-OPRD1 counter-screen. P47898. HTR5A cell line, luminescence, inverse agonism. inhibition, % at 9.3 µM. 340,000 compounds, 0.083% hits. AID 504634; in the data active = inhibition mostly above about 23%, no sharp cut-off; inactive = mostly below about 18%
OPRM1-OPRD1 ag: OPRM1-OPRD1 heterodimerization agonism; P35372+P41143; 340,000 compounds, 0.3% hits; cells, luminescence; activation, % at 9.3 µM; in the data active = activation above about 18%
HTR5A ag: counter-screen for OPRM1-OPRD1 agonists: human HTR5A agonism; AID 504692; HTR5A agonist assay, luminescence, cell-based; activation, % at 9.3 µM; P47898; 340,000 compounds, 0.61% hits; in the data active = activation mostly above about 9.5%, no sharp cut-off; inactive = mostly below about 7.6%
MOR-DOR inv ag-2: inverse agonist of OPRM1-OPRD1 heterodimerization in HTR5A counter-screen. U2OS counter-screen cells, complementation luminescence. shares compounds with HTR5A inv ctr. inhibition, % at 9.3 µM. 190 tested, under 10 active
HTR5A inv confrm: HTR5A (human) inverse agonism, confirmation; inhibition, % at 9.3 µM; HTR5A-expressing cells, luminescence; shares compounds with HTR5A inv ctr; 190 tested, under 10 active; AID 504916
A number is an active result. Unless noted, the rule behind the calls is not given here.

O=C(CCC1CCCN(C(=O)c2ccsc2)C1)NCc1ccc(F)c(F)c1 (stereo not given) was read as MOR-DOR inv ag-1 inactive, HTR5A inv ctr inactive, OPRM1-OPRD1 ag inactive and HTR5A ag inactive.
Screening Cc1ccccc1C1c2[nH]c3ccccc3c2C[C@H]2C(=O)N(C3CCN(Cc4ccccc4)CC3)CC(=O)N12 (stereo not given in full) returned MOR-DOR inv ag-1 inactive, HTR5A inv ctr 32, OPRM1-OPRD1 ag inactive, HTR5A ag inactive, MOR-DOR inv ag-2 inactive and HTR5A inv confrm inactive.
`O=C(NC(c1ccc(Cl)cc1)c1cc(Cl)c2cccnc2c1O)c1cccnc1` (stereo not given) gave MOR-DOR inv ag-1 inactive, HTR5A inv ctr 30.4, OPRM1-OPRD1 ag inactive, HTR5A ag inactive, MOR-DOR inv ag-2 inactive and HTR5A inv confrm inactive.
Screening CC(CCc1ccccc1)NS(=O)(=O)c1ccccc1F (stereo not given) returned MOR-DOR inv ag-1 inactive, HTR5A inv ctr inactive, OPRM1-OPRD1 ag inactive and HTR5A ag inactive.
For CCCCCCCCCNC(=O)[C@H](NC(=O)COc1ccccc1)[C@@H]1NC(C(=O)OC)C(C)(C)S1 (stereo not given in full) the results were MOR-DOR inv ag-1 inactive, HTR5A inv ctr inactive, OPRM1-OPRD1 ag inactive and HTR5A ag inactive.
`O=C(CN1CCN(S(=O)(=O)c2ccc(F)cc2)CC1)NC1CCCC1` gave MOR-DOR inv ag-1 inactive, HTR5A inv ctr 35, OPRM1-OPRD1 ag inactive, HTR5A ag inactive, MOR-DOR inv ag-2 inactive and HTR5A inv confrm inactive.
`COCCCNC(=O)c1cc(C(=O)c2ccccc2Br)c[nH]1` gave MOR-DOR inv ag-1 inactive, HTR5A inv ctr 71, OPRM1-OPRD1 ag inactive, HTR5A ag inactive, MOR-DOR inv ag-2 inactive and HTR5A inv confrm inactive.
Screening Cc1cccc([C@@H]2[C@@H]3C(=O)N(Cc4ccccc4)C(=O)[C@@H]3[C@]3(Cc4ccc(Cl)cc4)C(=O)N(c4cccc(Br)c4)C(=O)N23)c1 returned MOR-DOR inv ag-1 inactive, HTR5A inv ctr inactive, OPRM1-OPRD1 ag inactive and HTR5A ag inactive.
`Oc1c(C(c2ccccn2)N2CCCCC2)cc(Cl)c2cccnc12` (stereo not given) gave MOR-DOR inv ag-1 inactive, HTR5A inv ctr 29, OPRM1-OPRD1 ag inactive, HTR5A ag inactive, MOR-DOR inv ag-2 inactive and HTR5A inv confrm inactive.
O=C(C[N+]1(CC#Cc2ccccc2)CCOCC1)c1ccccc1 was read as MOR-DOR inv ag-1 inactive, HTR5A inv ctr inactive, OPRM1-OPRD1 ag inactive and HTR5A ag inactive.
Screening CCOc1ccc(/C=C/C(=O)N(C)CC(=O)Nc2cccc(F)c2)cc1OCC returned MOR-DOR inv ag-1 inactive, HTR5A inv ctr inactive, OPRM1-OPRD1 ag inactive and HTR5A ag inactive.
Brc1ccc(-c2nnc(-c3ccccc3Br)o2)cc1 was read as MOR-DOR inv ag-1 inactive, HTR5A inv ctr 40, OPRM1-OPRD1 ag inactive, HTR5A ag inactive, MOR-DOR inv ag-2 inactive and HTR5A inv confrm inactive.
`COCc1nnc(NC(=O)c2ccc(S(=O)(=O)N(C)Cc3ccccc3)cc2)o1` gave MOR-DOR inv ag-1 inactive, HTR5A inv ctr 32.5, OPRM1-OPRD1 ag inactive, HTR5A ag inactive, MOR-DOR inv ag-2 inactive and HTR5A inv confrm inactive.
`CCCN(CC(=O)Nc1ccccc1C)C(=O)c1ccc(-c2ccc(C(C)=O)cc2)o1` gave MOR-DOR inv ag-1 inactive, HTR5A inv ctr 43, OPRM1-OPRD1 ag inactive, HTR5A ag inactive, MOR-DOR inv ag-2 inactive and HTR5A inv confrm inactive.
`CCOc1ccccc1N1CCN(C(=O)NC2CCCCC2)CC1` gave MOR-DOR inv ag-1 inactive, HTR5A inv ctr inactive, OPRM1-OPRD1 ag inactive and HTR5A ag inactive.
Screening COCCOC(=O)C1=C(C)OC(N)=C(C#N)C1c1ccc2c(c1)OCO2 (stereo not given) returned MOR-DOR inv ag-1 inactive, HTR5A inv ctr 33.3, OPRM1-OPRD1 ag inactive, HTR5A ag inactive, MOR-DOR inv ag-2 inactive and HTR5A inv confrm inactive.
`CN(C(=O)CSc1nc2sc3c(c2c(=O)n1C)CCC3)C1CCS(=O)(=O)C1` (stereo not given) gave MOR-DOR inv ag-1 inactive, HTR5A inv ctr inactive, OPRM1-OPRD1 ag inactive and HTR5A ag inactive.
For CCCn1c(C(C)NS(=O)(=O)c2ccccc2)n[nH]c1=S (stereo not given) the results were MOR-DOR inv ag-1 inactive, HTR5A inv ctr inactive, OPRM1-OPRD1 ag inactive and HTR5A ag inactive.
`O=C(/C=C/c1ccc(F)cc1)NC(=S)NNC(=O)[C@H]1C[C@@H]1c1ccccc1` gave MOR-DOR inv ag-1 inactive, HTR5A inv ctr 48, OPRM1-OPRD1 ag inactive, HTR5A ag inactive, MOR-DOR inv ag-2 inactive and HTR5A inv confrm inactive.
For CC(NC(=O)C1CCC(CNS(=O)(=O)c2ccccc2)CC1)c1ccccc1 (stereo not given) the results were MOR-DOR inv ag-1 inactive, HTR5A inv ctr inactive, OPRM1-OPRD1 ag inactive and HTR5A ag inactive.
Screening CNC(=O)Cn1ncc2c(C)n(Cc3ccc(C)cc3)c(C)c2c1=O returned MOR-DOR inv ag-1 inactive, HTR5A inv ctr inactive, OPRM1-OPRD1 ag inactive and HTR5A ag inactive.
`CC(=O)N1CCc2ccccc2C1CC(=O)O` (stereo not given) gave MOR-DOR inv ag-1 inactive, HTR5A inv ctr 43.1, OPRM1-OPRD1 ag inactive, HTR5A ag inactive, MOR-DOR inv ag-2 inactive and HTR5A inv confrm inactive.
Cc1sc(NC(=O)CS(=O)(=O)c2ccccc2)c(C#N)c1C was read as MOR-DOR inv ag-1 inactive, HTR5A inv ctr 41, OPRM1-OPRD1 ag inactive, HTR5A ag inactive, MOR-DOR inv ag-2 inactive and HTR5A inv confrm inactive.
For CCN1c2ccccc2S(=O)(=O)c2ccccc21 the results were MOR-DOR inv ag-1 inactive, HTR5A inv ctr 34.2, OPRM1-OPRD1 ag inactive, HTR5A ag inactive, MOR-DOR inv ag-2 inactive and HTR5A inv confrm inactive.
Screening O=C1CCC[C@@H]2C[C@@]3(C[C@@H]4CCN1[C@H]24)Nc1cc([N+](=O)[O-])ccc1NC3=NC1CCCCC1 returned MOR-DOR inv ag-1 inactive, HTR5A inv ctr 35, OPRM1-OPRD1 ag inactive, HTR5A ag inactive, MOR-DOR inv ag-2 inactive and HTR5A inv confrm inactive.
`COc1ccc(/C=N/NC(=O)c2ccc(COc3ccccc3Cl)o2)cc1` gave MOR-DOR inv ag-1 inactive, HTR5A inv ctr inactive, OPRM1-OPRD1 ag inactive and HTR5A ag inactive.
`O=C(NN1C(=O)/C(=C/c2ccc(O)c([N+](=O)[O-])c2)SC1=S)c1ccccc1Cl` gave MOR-DOR inv ag-1 inactive, HTR5A inv ctr 28.5, OPRM1-OPRD1 ag inactive, HTR5A ag inactive, MOR-DOR inv ag-2 inactive and HTR5A inv confrm inactive.
For C=CCn1c(SCC(=O)Nc2ccc(F)cc2)nc2cc(C(=O)O)ccc2c1=O the results were MOR-DOR inv ag-1 inactive, HTR5A inv ctr 43, OPRM1-OPRD1 ag inactive, HTR5A ag inactive, MOR-DOR inv ag-2 inactive and HTR5A inv confrm inactive.
For CC(=O)c1ccc(NC(=O)C2CC2c2ccccc2)cc1 (stereo not given) the results were MOR-DOR inv ag-1 inactive, HTR5A inv ctr inactive, OPRM1-OPRD1 ag inactive and HTR5A ag inactive.
For CN1C(=O)/C(=C/c2cc3c(cc2Br)OCO3)NC1=S the results were MOR-DOR inv ag-1 inactive, HTR5A inv ctr 23.5, OPRM1-OPRD1 ag inactive, HTR5A ag inactive, MOR-DOR inv ag-2 inactive and HTR5A inv confrm inactive.
CCc1ccccc1NC(=O)Cn1nc(C(F)(F)F)c2c1CCC2 was read as MOR-DOR inv ag-1 inactive, HTR5A inv ctr inactive, OPRM1-OPRD1 ag inactive and HTR5A ag inactive.
